Test results reported in PubChem BioAssay.
Entries with a potency or affinity are not part of this list. Inconclusive results are not listed. A number with no mark means an inactive call.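 Rule for the calls: active = fitted half-maximal concentration for viability loss no higher than twice the top valid dose, in every repeat run; inconclusive = repeat runs disagree, flat partial loss, or poor curve fit; inactive = the rest.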

Assay: IOSE-T80 viability loss, PAX8-independent line – cell-based, cherry-pick, selectivity assay for PAX8 inhibitor project, dose response (AID 687032);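 note: cells exposed to compound for 96 h before reading; 0% = neutral control wells and -100% = 2 µM mitoxantrone kill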
Settings: CellTiterGlo ATP luminescence, 96 h; series mostly up to 35 µM; activity change, negative = viability loss: at the top concentration

Row | Structure (SMILES) | activity change, negative = viability loss
1 | CC(C)NC(=O)N1Cc2cc(C(=O)NCC(F)(F)F)nc(-c3cccc(-c4cc5ccccc5o4)c3)c2[C@H]1CCO | 10.1%
2 | C[C@@H]1CN([C@@H](C)CO)C(=O)c2cc(NC(=O)Nc3cccc4ccccc34)ccc2O[C@@H]1CN(C)Cc1ccc2c(c1)OCO2 | 14.5%
3 | C[C@@H]1CN([C@H](C)CO)C(=O)c2cc(NS(=O)(=O)c3ccc(F)cc3)ccc2O[C@@H](C)CCCCO[C@H]1CN(C)Cc1ccccc1 | 14.4%
4 | N#C[C@H]1[C@H](c2ccc(C#CC3CCCCC3)cc2)[C@H](CO)N1C(=O)Nc1ccc(F)cc1 | -5.21% [at 30 µM]
5 | N#Cc1cccc(-c2ccc3c(c2)[C@@H]2[C@@H](CCN2S(=O)(=O)c2ccc(F)cc2)[C@@H](CO)N3)c1 | 3.16%
6 | CCCN(C)C[C@H]1OCCCC[C@@H](C)Oc2ccc(NC(=O)c3ccccc3)cc2C(=O)N([C@H](C)CO)C[C@H]1C | 8.78%
7 | C[C@H]1CCCCO[C@H](CN(C)S(=O)(=O)c2ccc(Cl)cc2)[C@@H](C)CN([C@@H](C)CO)C(=O)c2cc(NS(=O)(=O)c3ccc(F)cc3)ccc2O1 | 15.8%
8 | C[C@@H]1CCCCO[C@@H](CN(C)Cc2ccc(Cl)c(Cl)c2)[C@H](C)CN([C@@H](C)CO)C(=O)c2cc(NC(=O)Nc3ccccc3)ccc2O1 | -3.9%
9 | C[C@@H]1CN([C@H](C)CO)C(=O)c2cc(NS(=O)(=O)c3ccc(Cl)cc3)ccc2O[C@@H](C)CCCCO[C@H]1CN(C)C(=O)C1CCCCC1 | 7.65%
10 | C[C@H]1CCCCO[C@@H](CN(C)S(=O)(=O)c2cccs2)[C@@H](C)CN([C@@H](C)CO)C(=O)c2cc(NS(=O)(=O)c3ccc(Cl)cc3)ccc2O1 | 5.4%
11 | C[C@@H]1CN([C@H](C)CO)C(=O)c2cc(NC(=O)Nc3ccc(F)cc3)ccc2O[C@@H](C)CCCCO[C@H]1CN(C)S(=O)(=O)c1ccc(F)cc1 | 4.28%
12 | C[C@H](CO)N1C[C@H](C)[C@@H](CN(C)Cc2ccc(Cl)c(Cl)c2)OCCCC[C@H](C)Oc2ccc(NC(=O)Nc3ccc(C(F)(F)F)cc3)cc2C1=O | 0.162%
13 | CC(C)CC#Cc1ccc([C@@H]2[C@@H](CO)N3CCCCN(S(=O)(=O)c4ccc(F)cc4)C[C@H]23)cc1 | 10.4%
14 | Cc1noc(C)c1S(=O)(=O)Nc1ccc2c(c1)C(=O)N([C@@H](C)CO)C[C@H](C)[C@H](CN(C)C(=O)Nc1ccc(C(F)(F)F)cc1)OCCCC[C@H](C)O2 | -4.13%
15 | COc1cccc(S(=O)(=O)N2CC[C@@H]3[C@H](CO)Nc4ccc(C5=CCCCC5)cc4[C@@H]32)c1 | 7.38%
16 | Cc1noc(C)c1S(=O)(=O)N(C)C[C@H]1OCCCC[C@@H](C)Oc2ccc(NS(=O)(=O)c3ccc(Cl)cc3)cc2C(=O)N([C@@H](C)CO)C[C@H]1C | -8.67%
17 | Cc1ccc(S(=O)(=O)N(C)C[C@@H]2OCCCC[C@H](C)Oc3ccc(NS(=O)(=O)c4ccc(Cl)cc4)cc3C(=O)N([C@H](C)CO)C[C@H]2C)cc1 | 5.18%
18 | C[C@@H]1CN([C@H](C)CO)C(=O)c2cc(NS(=O)(=O)c3ccc(F)cc3)ccc2O[C@@H](C)CCCCO[C@@H]1CN(C)CC1CCCCC1 | 12.9%
19 | C[C@@H]1CN([C@H](C)CO)C(=O)c2c(c3ccccc3n2C)-c2ccccc2CO[C@H]1CN(C)S(=O)(=O)c1cccc(F)c1 | -3.41%
20 | C[C@@H]1CN([C@@H](C)CO)C(=O)Cc2cc(NC(=O)Nc3ccc(C(F)(F)F)cc3)ccc2O[C@H]1CN(C)S(=O)(=O)c1ccc(F)cc1 | 12.7%

Row | Structure (SMILES) | activity change, negative = viability loss
21 | O=C(Nc1ccc(F)cc1)N1CCCCN2[C@@H](CO)[C@@H](c3ccc(-c4cccc(F)c4)cc3)[C@@H]2C1 | 15.6%
22 | O=C(CN1C(=O)c2ccccc2S1(=O)=O)c1ccccc1Cl | 6.5%
23 | C[C@H](CO)N1C[C@H](C)[C@H](CN(C)Cc2ccc(Cl)c(Cl)c2)OCCCC[C@H](C)Oc2ccc(NC(=O)Nc3ccccc3)cc2C1=O | 2.51%
24 | C[C@@H]1CN([C@@H](C)CO)C(=O)c2cccc(NC(=O)c3ccncc3)c2O[C@@H]1CN(C)S(=O)(=O)c1cccs1 | 15.7%
25 | CCSCCc1nnc(NC(=O)Nc2cccc(C(F)(F)F)c2)s1 | 8.82%
26 | Cc1cccc(S(=O)(=O)N2C[C@@H](O)COC[C@@H]3O[C@@H](CC(=O)Nc4ccc(-c5ccccc5)cc4)CC[C@H]32)c1 | 8.21%
27 | C[C@@H]1CCCCO[C@H](CN(C)C)[C@H](C)CN([C@H](C)CO)C(=O)c2cc(NC(=O)Nc3cccc4ccccc34)ccc2O1 | 9.17%
28 | COc1ccc(S(=O)(=O)Nc2ccc3c(c2)CC(=O)N([C@H](C)CO)C[C@H](C)[C@@H](CN(C)Cc2ccc(-c4ccccc4)cc2)O3)cc1 | 11.6%
29 | C[C@H]1CCCCO[C@@H](CN(C)C(=O)Nc2ccc(C(F)(F)F)cc2)[C@@H](C)CN([C@@H](C)CO)C(=O)c2cc(NS(=O)(=O)c3cn(C)cn3)ccc2O1 | 1.56%
30 | Cc1ccc(S(=O)(=O)Nc2ccc3c(c2)C(=O)N([C@@H](C)CO)C[C@@H](C)[C@H](CN(C)S(=O)(=O)c2ccc(Cl)cc2)OCCCC[C@@H](C)O3)cc1 | 16%
31 | Cc1ccc(S(=O)(=O)Nc2ccc3c(c2)C(=O)N([C@H](C)CO)C[C@H](C)[C@@H](CN(C)S(=O)(=O)c2cccs2)OCCCC[C@H](C)O3)cc1 | 12.9%
32 | C[C@H](CO)N1C[C@H](C)[C@@H](CN(C)Cc2ccc(Cl)c(Cl)c2)OCCCC[C@H](C)Oc2ccc(NS(=O)(=O)c3ccccc3)cc2C1=O | -6.94%
33 | C[C@@H]1CCCCO[C@@H](CN(C)C(=O)Cc2ccccc2)[C@@H](C)CN([C@@H](C)CO)C(=O)c2cc(NC(=O)Nc3ccc(C(F)(F)F)cc3)ccc2O1 | 13.9%
34 | O=C(C[C@H]1CC[C@H]2[C@@H](COC[C@@H](O)CN2S(=O)(=O)c2ccccc2Cl)O1)N1CCC(Cc2ccccc2)CC1 | 21.8%
35 | C[C@@H]1CCCCO[C@@H](CN(C)C(=O)NC2CCCCC2)[C@H](C)CN([C@@H](C)CO)C(=O)c2cc(NC(=O)Nc3ccc(C(F)(F)F)cc3)ccc2O1 | 9.03%
36 | Cc1noc(C)c1NC(=O)Nc1cccc2c1O[C@H](CN(C)Cc1ccc(C(F)(F)F)cc1)[C@H](C)CN([C@@H](C)CO)C2=O | 19.9%
37 | C[C@@H]1CN([C@H](C)CO)S(=O)(=O)c2ccc(C#Cc3cccc(F)c3)cc2O[C@@H]1CN(C)C(=O)NC1CCCCC1 | 12.1%
38 | C[C@@H]1CN([C@@H](C)CO)C(=O)Cc2cc(NC(=O)Nc3ccc(C(F)(F)F)cc3)ccc2O[C@H]1CN(C)Cc1ccc(Cl)c(Cl)c1 | 18.9%
39 | C[C@H]1CN([C@@H](C)CO)C(=O)Cc2cc(NC(=O)Nc3ccc(C(F)(F)F)cc3)ccc2O[C@H]1CN(C)C(=O)Nc1ccc(C(F)(F)F)cc1 | 8.26%
40 | C[C@@H]1CCCCO[C@@H](CN(C)C(=O)C2CCCCC2)[C@H](C)CN([C@H](C)CO)C(=O)c2cc(NC(=O)Nc3ccc(F)cc3)ccc2O1 | 4.23%
